This is a sample that favours compounds with a hit; in the whole collection about 9.2% have one here.
Rab9 prom act – qHTS Assay for Rab9 Promoter Activators; Huh7 Rab9 promoter-luciferase reporter, luminescence, 24 h; Potency, µM (top dose mostly 9.22 µM), hits mostly activators; hit rate 2.8% among 320,000; note: nearly all actives have a fitted effect of over 60% in size
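Cells were plated at 1500 per well in reduced-serum medium with 10% FBS and left 2 h. Compound in DMSO was then added for 24 h at 37 °C. Reporter signal was read by luminescence after 10 min with luciferase detection reagent.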
ELG1 DNA repair – qHTS screen for small molecules that inhibit ELG1-dependent DNA repair in human embryonic kidney (HEK293T) cells expressing luciferase-tagged ELG1; HEK293T ELG1-luciferase reporter, luminescence, 16 h; DNA damage induced by 5-fluorouridine; Potency, µM (titrated, usually from 46.1 µM), most hits filed as inhibitors; hit rate 2.3% among 330,000; note: nearly all actives have a fitted effect of over 55% in size
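In this reporter screen, reduction of luminescence relative to DMSO vehicle indicated activity. Compounds and 5-fluorouridine were added together to 2,000 cells per well, incubated for 16 hr at 37 °C, then developed with ONE-Glo.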
NPC1 promoter act – qHTS Assay for NPC1 Promoter Activators; Huh7 NPC1 promoter luciferase reporter, 24 h; Potency, µM (doses to about 9.22 µM), most hits filed as activators; hit rate 2.4% among 320,000; note: nearly all actives have a fitted effect of over 60% in size
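Huh7 reporter cells (NPC1 promoter driving luciferase) are dosed with compound for 24 h at 37 °C, 5% CO2; luciferase detection reagent is then added and luminescence measured after 10 min at ambient temperature.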
SMN2 splice up – qHTS Assay for Enhancers of SMN2 Splice Variant Expression. AID 1458, 2008. hit rate 2.8% among 210,000. HEK293 SMN2-luciferase splicing reporter, luminescence, 30-36 h. Potency, µM (highest dose often 46.1 µM), most hits filed as activators; note: nearly all actives have a fitted effect of over 55% in size
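HEK293 cells carry an SMN2 minigene-luciferase reporter in which exon 7 inclusion puts luciferase in frame. Cells were seeded at 2000 cells/well, attached for 10-12 hours, then exposed to compounds for 30-36 hours at 37C before ONE-Glo luminescence.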
FLuc counter – qHTS profiling assay for firefly luciferase inhibitor/activator using purifed enzyme and Km concentrations of substrates (counterscreen for miR-21 project); Luciferin 4-monooxygenase (Photinus pyralis), P08659; hit rate 6.9% among 360,000; AID 588342, 2011; purified FLuc, Km substrates, luminescence inhibition; Potency, µM (doses to about 57.5 µM), usual class: inhibitors; note: nearly all actives have a fitted effect of over 55% in size
Target sequence (P08659 whole entry, looked up): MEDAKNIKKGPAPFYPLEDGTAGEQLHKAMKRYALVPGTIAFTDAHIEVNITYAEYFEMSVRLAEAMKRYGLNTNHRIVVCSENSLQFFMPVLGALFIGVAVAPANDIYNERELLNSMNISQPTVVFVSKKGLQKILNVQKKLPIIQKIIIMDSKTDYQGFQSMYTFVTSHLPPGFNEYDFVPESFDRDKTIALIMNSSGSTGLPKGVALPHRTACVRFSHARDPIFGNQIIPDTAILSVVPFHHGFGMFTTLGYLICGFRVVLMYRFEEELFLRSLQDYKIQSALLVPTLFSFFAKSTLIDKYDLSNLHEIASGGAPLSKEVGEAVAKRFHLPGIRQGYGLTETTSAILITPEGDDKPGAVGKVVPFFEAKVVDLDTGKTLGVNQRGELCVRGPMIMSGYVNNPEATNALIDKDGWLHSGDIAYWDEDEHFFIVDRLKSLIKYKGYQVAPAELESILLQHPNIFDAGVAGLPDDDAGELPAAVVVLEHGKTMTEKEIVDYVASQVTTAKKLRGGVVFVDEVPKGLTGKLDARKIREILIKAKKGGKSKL
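Purified P. pyralis luciferase, 10 nM final, with Km-level 10 uM D-luciferin and 10 uM ATP in 50 mM Tris acetate pH 7.5, 10 mM Mg acetate, 0.01% Tween-20, 0.05% BSA; 6-point qHTS titration about 60 µM downward; luminescence read.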
ELG1 genotoxic – qHTS screen for small molecules that induce genotoxicity in human embryonic kidney (HEK293T) cells expressing luciferase-tagged ELG1; hit rate 1.3% among 330,000; Potency, µM (highest dose often 46 µM), actives largely listed as activators; HEK293T ELG1-luciferase reporter, luminescence, 16 h; note: nearly all actives have a fitted effect of over 60% in size
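Cells (2,000/well) expressing the ELG1-luciferase fusion are dosed by pin tool and kept 16 hr at 37 °C, 5% CO2. Signal comes from ONE-Glo luciferase reagent after 30 min at room temperature.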
Hits are given with their value; [ ] = remark or other dose. Calls come from the whole dose curve; as a rule, active = well fitted curve in the direction sought with a large enough effect; inconclusive = small, poorly fitted or top-dose-only effect, or another doubt; inactive = no such curve, though single readings can be large; an effect the other way counts as inactive or inconclusive.

Results for CC1CCN(S(=O)(=O)c2ccc(C(=O)Nc3nnc(-c4ccco4)o3)cc2)CC1 ?
Rab9 prom act: inactive; ELG1 DNA repair: inconclusive; NPC1 promoter act: inactive; FLuc counter: inactive; ELG1 genotoxic: inactive

Results for COc1ccc(S(=O)(=O)Nc2cc(Sc3ncn[nH]3)c(O)c3ccccc23)cc1 ?
Rab9 prom act: inactive; ELG1 DNA repair: 23.1µM; NPC1 promoter act: inactive; SMN2 splice up: inactive; FLuc counter: inconclusive; ELG1 genotoxic: inactive

How did O=C1NC(=O)c2cc(Br)cc3cccc1c23 do in these assays?
Rab9 prom act: inactive; ELG1 DNA repair: inactive; NPC1 promoter act: inactive; SMN2 splice up: inactive; FLuc counter: inactive; ELG1 genotoxic: inactive

What do the screens show for `CC(C)C[C@H](NC(=O)[C@H](Cc1ccccc1)NC(=O)CNC(=O)CNC(=O)[C@@H](N)Cc1ccc(O)cc1)C(=O)N[C@@H](CCCN=C(N)N)C(=O)N[C@@H](CCCN=C(N)N)C(=O)N[C@@H](CCC(N)=O)C(=O)N[C@@H](Cc1ccccc1)C(=O)N[C@@H](CCCCN)C(=O)N[C@H](C(=O)N[C@H](C(=O)N[C@H](C(=O)O)[C@@H](C)O)C(C)C)C(C)C`?
SMN2 splice up: inactive

Results for Cc1ccc(C(=O)Nc2nnc(C)s2)o1 ?
Rab9 prom act: inactive; ELG1 DNA repair: inconclusive; NPC1 promoter act: inactive; SMN2 splice up: inactive; FLuc counter: inactive; ELG1 genotoxic: inactive

Results for CCCCS(=O)(=O)N1C2=NC(C(=O)OC)=C(C(=O)OC)[C@@H]3N(C)c4ccccc4[C@]23C[C@H]1C(=O)OC ?
SMN2 splice up: inactive[9.22 µM]

What do the screens show for `CCOc1ccccc1NC(=O)COC(=O)c1ccc2ccccc2n1`?
Rab9 prom act: inactive; ELG1 DNA repair: inactive; NPC1 promoter act: inactive; FLuc counter: inactive; ELG1 genotoxic: inactive

What do the screens show for `Cc1cccc(N=Nc2c(O)[nH]c3ccc(Br)cc23)c1`?
Rab9 prom act: inactive; ELG1 DNA repair: inconclusive; NPC1 promoter act: inconclusive; FLuc counter: 15µM; ELG1 genotoxic: inconclusive

What do the screens show for `O=C(COc1cccc([N+](=O)[O-])c1)N/N=C/c1ccco1`?
Rab9 prom act: inactive; ELG1 DNA repair: inactive; NPC1 promoter act: inactive; SMN2 splice up: inactive; FLuc counter: inactive; ELG1 genotoxic: inactive

What do the screens show for `Nc1c(-c2cccs2)cnc2c(-c3ccc(F)cc3)cnn12`?
Rab9 prom act: 0.35µM; ELG1 DNA repair: inconclusive; NPC1 promoter act: 0.45µM; FLuc counter: 0.48µM; ELG1 genotoxic: 2.6µM

How did C=CCN(C(=O)c1csnn1)C(C(=O)NC1CCCC1)c1c(F)cccc1Cl (centres undefined) do in these assays?
Rab9 prom act: inactive; ELG1 DNA repair: inactive; NPC1 promoter act: inactive; FLuc counter: inactive; ELG1 genotoxic: inactive

Results for Clc1ccccc1/C=C/c1nc(-c2ccccn2)no1 ?
Rab9 prom act: inconclusive; ELG1 DNA repair: inconclusive; NPC1 promoter act: 0.22µM; FLuc counter: 0.11µM; ELG1 genotoxic: inconclusive

How did O=C(NCc1ccc(Cl)cc1)C1CCN(c2ncnc3c2nc2n3CCCCC2)CC1 do in these assays?
FLuc counter: inactive

Results for CCOc1cccc(C2/C(=C(/O)c3ccc4c(c3)CC(C)O4)C(=O)C(=O)N2Cc2ccncc2)c1 (centres undefined) ?
Rab9 prom act: inactive; ELG1 DNA repair: inactive; NPC1 promoter act: inactive; FLuc counter: inactive; ELG1 genotoxic: inactive

How did Cc1cc(F)ccc1S(=O)(=O)N1CCCOC1CNC(=O)C(=O)NCc1cccnc1 (centres undefined) do in these assays?
Rab9 prom act: inactive; ELG1 DNA repair: inactive; NPC1 promoter act: inactive; FLuc counter: inactive; ELG1 genotoxic: inactive

How did Cc1c(C(=O)Nc2ccc3c(c2)OCCO3)oc2ccc(Br)cc12 do in these assays?
Rab9 prom act: inconclusive; ELG1 DNA repair: inconclusive; NPC1 promoter act: inactive; FLuc counter: 5.4µM; ELG1 genotoxic: inconclusive

How did COc1ccc(NC(=O)c2cc3cc(C)ccc3[nH]2)cc1 do in these assays?
FLuc counter: inactive

Results for CSc1ccc(/C=C/C(=O)OCC(=O)NC2CCS(=O)(=O)C2)cc1 (centres undefined) ?
Rab9 prom act: inactive; ELG1 DNA repair: inactive; NPC1 promoter act: inactive; FLuc counter: inconclusive; ELG1 genotoxic: inactive

Results for O=C(Nc1ccc(Cl)cc1)c1nc[nH]c1C(=O)NCCCNC(=O)c1[nH]cnc1C(=O)Nc1ccc(Cl)cc1 ?
ELG1 DNA repair: 2.6µM; ELG1 genotoxic: inactive

What do the screens show for `O=C(Nc1ncccc1O)c1ccc(Oc2ccccc2)cc1`?
Rab9 prom act: 2.8µM; ELG1 DNA repair: inconclusive; NPC1 promoter act: 1.8µM; FLuc counter: 6.7µM; ELG1 genotoxic: 9.2µM

Results for O=C1/C(=N\S(=O)(=O)c2cccs2)C([n+]2ccccc2)=C([O-])c2ccccc21 ?
Rab9 prom act: inactive; ELG1 DNA repair: 2.6µM; NPC1 promoter act: inactive; FLuc counter: inactive; ELG1 genotoxic: inactive

Results for Cc1cccc(C(=O)Nc2nc3ccc(S(C)(=O)=O)cc3s2)c1 ?
Rab9 prom act: inconclusive; ELG1 DNA repair: inconclusive; NPC1 promoter act: 2.2µM; FLuc counter: 2.1µM; ELG1 genotoxic: inconclusive

What do the screens show for `Cc1c(NC(=O)c2ccc(Cl)cc2)cc(C(C)C)c(O)c1S(=O)(=O)c1ccccc1`?
SMN2 splice up: 15.8µM; FLuc counter: inconclusive

How did CCn1cc(/C=C/C(=O)c2ccc(O)cc2)c(C)n1 do in these assays?
Rab9 prom act: inconclusive; ELG1 DNA repair: inconclusive; NPC1 promoter act: inconclusive; FLuc counter: 10.7µM; ELG1 genotoxic: 10.3µM

What do the screens show for `Cc1ccc(Nc2sc(C(=O)c3ccccc3)c(N)c2S(=O)(=O)c2ccccc2)c(C)c1`?
SMN2 splice up: inactive; FLuc counter: inactive

How did Cc1nc2nc(SCc3c(F)cccc3Cl)nn2c(C)c1Cc1ccccc1 do in these assays?
FLuc counter: 5.4µM

How did CN(C)S(=O)(=O)N1CCC(Oc2cccc(C(=O)NC3CCCCCC3)c2)CC1 do in these assays?
Rab9 prom act: inactive; ELG1 DNA repair: 16µM; NPC1 promoter act: inactive; FLuc counter: inactive; ELG1 genotoxic: inactive

What do the screens show for `Cc1cccc(-n2cc(CN(C)Cc3nccn3C)c(-c3cccc(F)c3)n2)c1`?
Rab9 prom act: inactive; ELG1 DNA repair: inconclusive; NPC1 promoter act: inactive; FLuc counter: inconclusive; ELG1 genotoxic: inactive

How did Cc1nc(SC(C)C(=O)NC2CCCC2)c2ccccc2n1 (centres undefined) do in these assays?
Rab9 prom act: inactive; ELG1 DNA repair: inactive; NPC1 promoter act: inactive; FLuc counter: inactive; ELG1 genotoxic: inactive

How did COc1cccc(/C=N/N2CCOCC2)c1O do in these assays?
Rab9 prom act: inconclusive; ELG1 DNA repair: inconclusive; NPC1 promoter act: inactive; FLuc counter: 6.75µM; ELG1 genotoxic: inconclusive

Source: PubChem
